HIF act = HIF pathway transcriptional activation; U2OS HRE-luciferase reporter, luminescence; normalized: DMSO 0%, desferrioxamine 100%; activation, % at 7.5 µM (by protocol); hit rate 0.32% among 300,000; AID 1910;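 active means mean activation of at least 10% of the iron chelator positive control signal, with at least half of replicates also reaching 10%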
PP1 counter = PP1-alpha (human) inhibition in PP5 counter-screen. purified PP1alpha, OMFP fluorescence. inhibition, % at 6.7 µM. hit rate 0.9% among 320,000. AID 2235;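 active means inhibition above the mean inhibition of all tested compounds plus 3 SD, computed separately for each screening campaign, cut at about 15% in these data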
PP5 primary = blocks human protein phosphatase 5 activity; P53041; purified PP5c, OMFP substrate fluorescence; inhibition, % at 6.7 µM; hit rate 0.18% among 320,000;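 active means inhibition above the campaign's mean inhibition across all tested compounds plus 3 SD, cut at about 9.5% in these data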
DYRK1A inh = blocks rat Dyrk1A kinase activity. ADP-Glo luminescence, NFATc1 peptide. Q63470. inhibition, % at 12.5 µM. hit rate 0.43% among 310,000; in the data active means inhibition above about 50%
STK33 kinase inh = human STK33 kinase inhibition; Q9BYT3; purified STK33, MBP phosphorylation, ADP-Glo luminescence; inhibition, % at 10 µM; hit rate 0.073% among 320,000;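 active means inhibition at or above 25%, using the most active replicate where run in duplicate; inactive means inhibition below 25%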
Target sequence (Q9BYT3 whole entry, looked up): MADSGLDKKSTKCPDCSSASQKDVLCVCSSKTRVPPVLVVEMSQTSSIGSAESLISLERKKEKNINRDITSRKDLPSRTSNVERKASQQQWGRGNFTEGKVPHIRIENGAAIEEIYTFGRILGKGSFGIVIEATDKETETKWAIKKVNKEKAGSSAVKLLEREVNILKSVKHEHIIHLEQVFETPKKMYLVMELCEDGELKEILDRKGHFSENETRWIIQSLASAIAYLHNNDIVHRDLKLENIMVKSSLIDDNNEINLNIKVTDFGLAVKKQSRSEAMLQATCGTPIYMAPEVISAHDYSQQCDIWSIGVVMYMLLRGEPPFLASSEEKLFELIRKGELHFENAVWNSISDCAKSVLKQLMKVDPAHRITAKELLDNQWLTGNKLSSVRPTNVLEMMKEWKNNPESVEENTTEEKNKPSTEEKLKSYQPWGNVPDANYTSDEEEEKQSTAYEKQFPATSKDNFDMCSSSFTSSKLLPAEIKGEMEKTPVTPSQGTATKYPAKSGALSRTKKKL
Hits are given with their value; - = inactive; . = no result shown. Only some compounds are listed: those with a hit (about 1.5% of all), similar ones and a draw of the others.

SMILES	HIF act	PP1 counter	PP5 primary	DYRK1A inh	STK33 kinase inh
C#CCOCCOCCOCCNc1nc(N2CCN(C(=O)CCCCCCCCCCNC(=O)Cn3cc(CCCCCN)nn3)CC2)nc(N2CCN(C(=O)CCCCCCCCCCNC(=O)Cn3cc(C[C@@H](C)O)nn3)CC2)n1	.	-	-	-	-
COc1ccc2[nH]c(=O)c(CN(Cc3ccco3)C(c3nnnn3Cc3ccccc3)C(C)C)cc2c1 (stereo not drawn)	-	-	-	-	-
S=c1[nH]nc(-c2ccccn2)n1/N=C/c1ccc(Br)s1	-	17	-	-	-
CC(C)CN(CCNC(=O)c1cn(C)c2ccc(S(=O)(=O)N3CCCC3)cc2c1=O)CC(C)C	184	-	-	.	-
Cc1ccc2nc(N3C(=O)C(O)=C(C(=O)c4ccc(C)o4)C3c3ccco3)sc2c1 (stereo not drawn)	.	16	-	-	-
NC1=NC(=O)/C(=C/c2cccc(-c3ccc(S(N)(=O)=O)cc3)c2)S1	-	-	-	-	-
Cc1ccc2nc(NC(=O)COC(=O)CSc3nc(C)cc(C)n3)sc2c1	-	-	-	-	-
CN(C)c1ccc(C(O)P(=O)(OCc2ccccc2)c2ccc(N(C)C)cc2)cc1 (stereo not drawn)	-	-	-	.	-
O=C1NC(=S)S/C1=C\c1ccc(SCc2ccco2)o1	.	-	-	73	-
O=C(Nc1ccc(S(=O)(=O)Nc2ncccn2)cc1)c1cccc(S(=O)(=O)N2CCCC2)c1	-	-	-	-	-
CC(C)c1cc(-c2cc(C(=O)NCc3ccccc3)on2)nc(NC2CCCC2)n1	18	-	-	-	-
CCOc1ccccc1NC(=O)COc1ccc2c(c1)OCO2	14	-	-	-	-
CC(=O)c1c(O)cc(O)cc1O	.	.	.	-	.
COc1cc2c(cc1OC)C(C)N(S(=O)(=O)c1ccc(Cl)nc1)CC2 (stereo not drawn)	16	-	-	.	-
Cc1nc(-c2ccccn2)nc(SCC(=O)N2CCOCC2)c1Cl	-	-	-	-	-
CCOC(=O)C1=C(CSc2nc3c(cc2C#N)CN(C)CC3)OC(N)=C(C#N)C1c1ccccc1 (stereo not drawn)	-	17	-	-	-
CCc1ccc(NC(=O)C2CCN(c3c(N4CCCC4)c(=O)c3=O)CC2)cc1	-	-	-	-	-
COc1ccccc1N1C(=O)C2C(C(=O)c3ccccc3)=NN(c3ccccc3OC)C2C1=O (stereo not drawn)	-	-	-	.	-
Cc1ccccc1C(=O)NC1CC2CCCC(C1)N2C(=O)Nc1ccccc1 (stereo not drawn)	-	-	-	-	-
CC(NC(=O)c1cccc(OC2CCN(C3CCN(C)CC3)CC2)c1)c1ccccc1 (stereo not drawn)	-	-	-	-	-
O=C(Cn1cc(C(=O)COc2ccccc2)c2ccccc21)NCc1ccco1	-	17	-	-	-
Cc1ccnc(NC(=O)CCCc2ccccc2)c1	-	-	-	-	-
Nc1ccc2c(c1)C(=O)c1ccccc1-2	-	-	-	-	-
O=c1cc(O)nc(SC23CC4CC(CC(C4)C2)C3)[nH]1	-	16	-	-	-
Cn1c(=O)c(C(=O)NNC(=O)c2ccccc2Cl)c(O)c2ccccc21	-	-	-	-	-
SMILES	HIF act	PP1 counter	PP5 primary	DYRK1A inh	STK33 kinase inh
Cc1ccc(NCc2nc(SCC(=O)Nc3ccccc3)n[nH]2)cc1	-	-	-	-	-
CCOc1ccc(N=C2SC(C(=O)Nc3ccccc3C#N)C(N)=C2C(=O)Nc2ccc(Cl)cc2)cc1 (stereo not drawn)	-	19	-	-	-
Cn1nnnc1N=N/C(=N/Nc1ccccc1)c1ccccc1	182	-	-	-	-
Cc1cc(-c2nnc(CSc3nnc(NC(=O)c4ccc(C(C)(C)C)cc4)s3)o2)ccc1[N+](=O)[O-]	-	-	-	-	-
COc1cc2c(cc1OC)C(c1ccccc1)N(S(C)(=O)=O)CC2 (stereo not drawn)	28	-	-	-	-
CC(C)=CC1C=C(C)C(C)C2C(=O)NNC(=O)C12 (stereo not drawn)	-	-	-	-	-
Cc1ccccc1C(=O)O/N=C(\N)c1ccccc1	-	-	-	55.1	-
Cc1ccccc1-c1nnc(NC(=O)CSc2nc3ccccc3s2)s1	-	17	-	-	-
NC(=O)c1ccc(OCC(F)(F)F)nc1	-	-	-	.	-
C#CCOCCOCCOCCNc1nc(N2CCN(C(=O)[C@H](CCCCN)n3cc([C@@H](N)CO)nn3)CC2)nc(N2CCN(C(=O)[C@H](Cc3cc4ccccc4[nH]3)n3cc([C@@H](N)Cc4ccc(O)cc4)nn3)CC2)n1	-	-	-	.	-
CC(=O)Nc1sc(N/N=C/c2ccccc2)nc1-c1ccc(C)cc1	-	-	-	.	-
O=C(NCCc1ccccc1)c1cc(-c2ccco2)on1	23	-	-	-	-
CC(=NCCCn1ccnc1)c1c(-c2ccccc2)[nH]n(-c2nc3ccccc3s2)c1=O	-	17	-	-	-
Cc1ccc(C(=O)N/N=C/c2c(O)ccc3ccccc23)cn1	37	-	-	-	-
CCc1nnc(NC(=O)c2ccc(S(=O)(=O)N(C)c3ccccc3)cc2)o1	-	16	-	-	-
COC(=O)Cn1cnc2c(cnn2-c2ccc(C)cc2)c1=O	-	-	-	-	-
COc1ccccc1-c1coc2cc(OC(=O)N3CCOCC3)ccc2c1=O	-	-	-	.	-
Cc1ccc(C(=O)Nc2cccc([N+](=O)[O-])c2)cc1S(=O)(=O)Nc1ccc(NC(=O)c2ccccc2)cc1	140	-	-	-	-
CCOC(=O)/C(=N\Nc1cccc(C(F)(F)F)c1)N1CCOCC1	708	-	-	-	-
Cn1c(=O)c(C(=O)COC(=O)c2cc(-c3ccco3)nc3ccccc23)c(N)n(Cc2ccccc2)c1=O	-	19	-	.	-
CC(C)c1ccc2oc(=O)cc(CN3CCOCC3)c2c1	40	-	-	-	-
COc1ccc(CCNC(=O)c2cc(-c3cccs3)on2)cc1OC	16	-	-	-	-
NC(=O)CC(NC(=O)c1ccc(Br)cc1)c1ccc(N2CCN(c3ccccc3)CC2)c([N+](=O)[O-])c1 (stereo not drawn)	-	15	-	-	-
O=C1/C(=C/c2ccccc2)SC(=S)N1CC(=O)N1CCCCC1c1cccnc1 (stereo not drawn)	-	17	-	-	-
O=C(Nc1ccc(-c2nc3ccccc3[nH]2)cc1)c1ccc2c(c1)OCO2	-	15	-	-	-
SMILES	HIF act	PP1 counter	PP5 primary	DYRK1A inh	STK33 kinase inh
COC(=O)c1ccc(Cn2nnc3c(=O)[nH]c(C4CCN(S(=O)(=O)c5cc(C)ccc5C)CC4)nc32)cc1	-	16.3	-	-	.
CCOC(=O)C(NC(=O)NCc1ccc(OC)cc1)(OCC)C(F)(F)F (stereo not drawn)	-	-	-	-	-
CCOC(=O)C1=C(CSc2nc(-c3ccccc3)ccc2C#N)OC(N)=C(C#N)C1c1ccccc1 (stereo not drawn)	-	-	-	-	-
CC(C)CN1C(=O)c2ccc(NC(=O)c3cccs3)cc2C1=O	-	-	-	-	-
C#CCOCCOCCOCCNc1nc(N2CCN(C(=O)[C@H](CCCCN)n3cc([C@@H](N)CC(C)C)nn3)CC2)nc(N2CCN(C(=O)[C@H](Cc3cc4ccccc4[nH]3)n3cc([C@@H](N)Cc4ccc(O)cc4)nn3)CC2)n1	-	17.0	-	-	-
CCCCn1c(-c2ccc(Cl)c(Cl)c2)nc2cc3[nH]c(=O)c(C(C)C)nc3cc21	-	16	-	-	-
